IL1B secr inh = inhibitors of inflammasome signaling (IL-1 beta secretion) | THP-1 LPS/ATP IL-1B secretion, AlphaLISA, 16 h; hits give low values | activity change, % at 57.5 µM | actives 4.7% (n = 360,000) | AID 743279; in the data active = activity change below about -50%; inconclusive = mostly about -30% to -49%
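Secreted IL-1B measured by AlphaLISA bead assay after 16 h compound exposure of THP-1 cells; compounds (final up to 57.5 uM) added 1 h before LPS (250 ng/mL) and ATP (1.25 mM) stimulation; lower signal means less secretion.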
MCF10A rerep = DNA re-replication induction in MCF 10a cells; MCF 10A DNA re-replication, Hoechst nuclear intensity, 48 h; Potency, µM (doses to about 46.1 µM), most hits filed as activators; actives 2.9% (n = 350,000); also: nearly all actives have a fitted effect of over 50% in size
SW480 rerep = inducers of DNA re-replication in SW480 colon cancer cells. SW480 DNA re-replication, Hoechst DNA content imaging, 48 h. Potency, µM (titrated, usually from 46.1 µM), hits mostly activators. actives 1.8% (n = 340,000). AID 624297; also: nearly all actives have a fitted effect of over 55% in size
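Image-based read-out: total Hoechst fluorescence of nuclei (405 nm excitation, 500-530 nm emission), with hits raising the fraction of high-intensity nuclei. SW480 colon cells incubated 48 hr with compounds at 37 C.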
DT40 TDP1 no CPT = qHTS for Inhibitors of human tyrosyl-DNA phosphodiesterase 1 (TDP1): qHTS in cells in absence of CPT; DT40 Tdp1-/- hTDP1 cells, no CPT, ATP luminescence, 48 h; Potency, µM (titrated, usually from 46.2 µM), actives largely listed as inhibitors; actives 15% (n = 420,000); AID 686978, 2013; also: nearly all actives have a fitted effect of over 55% in size
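Growth kinetics read by CellTiter-Glo luminescence after ≥48 hr at 37 °C. Cells: DT40 Tdp1-/- stably carrying human TDP1, 400 per well, compound exposure in the absence of CPT (DMSO vehicle).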
TDP1 cell CPT = DT40-hTDP1 cell growth loss with CPT | chicken DT40 Tdp1-/-;hTDP1 cells + 20 nM CPT, ATP luminescence, 48 h | Potency, µM (titrated, usually from 46.2 µM), usual class: inhibitors | actives 12% (n = 420,000); also: nearly all actives have a fitted effect of over 55% in size
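Cell growth measured by CellTiter-Glo luminescence after a minimum 48 h, 37 C compound exposure with 20 nM CPT in Tdp1-knockout DT40 cells stably expressing hTDP1, seeded 400/well; qHTS titration format.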
BCR signal inh = chronic active BCR signaling inhibition; ABC-DLBCL IkBa-CBG/CBR reporter, luminescence ratio, 4 h; Potency, µM (highest dose often 46.1 µM), actives largely listed as inhibitors; actives 0.05% (n = 340,000); active = well fitted inhibition curve with a large enough effect in the signal ratio, with a control signal flat, not every such curve was filed as active; inconclusive = small, poorly fitted or top-dose-only effect, or effect the other way, or a change in a side signal; the % refers to the signal ratio
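TMD8 ABC-DLBCL cells carrying doxycycline-inducible green luciferase fused to IkappaBalpha plus unfused red luciferase were exposed to compounds (up to 46 uM) for 4 hrs at 37C. Activity came from the overlap-corrected green/red luminescence ratio.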
Hits are given with their value; – = inactive; ? = inconclusive; · = no result shown. An excerpt weighted towards active compounds, which were near 19% of everything screened. Unless noted, calls follow the shape of the dose curve; as a rule, active = well fitted curve in the direction sought with a large enough effect; inconclusive = small, poorly fitted or top-dose-only effect, or another doubt; inactive = no such curve, though single readings can be large; an effect the other way counts as inactive or inconclusive.

SMILES	IL1B secr inh	MCF10A rerep	SW480 rerep	DT40 TDP1 no CPT	TDP1 cell CPT	BCR signal inh
COc1cc(OC)cc(-c2c(C#Cc3ccsc3)c3cc(-c4cnc(OC)nc4)ccc3n2C)c1	–	–	–	?	16.4µM	–
CCOc1ccc(CCNC(=O)CN2N=C(c3ccccc3)CCC2=O)cc1OCC	·	·	·	?	–	–
O=C(N/N=C/C=C/c1ccccc1)c1ccncc1	–	–	–	21µM	?	?
CCCSCCCNC(=O)c1ccc(NC(=O)C2=CSCCO2)cc1	?	–	–	–	–	–
Cc1ccc(S(=O)(=O)N2CCOCC2)cc1C(=O)OCC(=O)NCCc1ccccc1	–	–	–	?	?	–
CCCCCCn1c(N2CCN(c3ccccc3)CC2)nc2c1c(=O)n(C)c(=O)n2C	–	?	?	21µM	?	–
CN(C)c1ccc(N=Nc2ccc(S(N)(=O)=O)cc2)cc1	–	–	–	–	–	?
COc1ccc(-c2noc(CCC(=O)NCC3CCN(Cc4cccc(C)c4)CC3)n2)cc1	-72	–	–	23µM	?	–
CCCOC(=O)c1ccccc1O	·	–	–	–	–	·
COc1ccc(Br)cc1CNC(=O)c1ccc2c(c1)nc1n2CCCCC1	·	·	·	16.4µM	?	·
[O-]c1c[n+](-c2ccc(-[n+]3cc([O-])on3)cc2)no1	–	–	?	?	?	–
CC1CCC(NC(=O)c2ccc3nc[nH]c3c2)CC1 (stereo not given)	–	–	–	–	–	–
CC1CCc2nc3ncn(Cc4ccc(Cl)cc4)c(=O)c3cc2C1 (stereo not given)	·	·	·	23.1µM	18.4µM	·
COCCn1c(Cc2ccccc2)nnc1SCc1nc2ccccc2c(=O)[nH]1	–	–	–	16µM	?	–
Cc1nc(-c2ccccc2)nc2[nH]c(C(C)C)cc(=O)c12	–	9.2µM	–	20.6µM	?	?
Cc1ccc(S(=O)(=O)N2CCN(C(=O)CN3C(=O)c4ccccc4C3=O)CC2)c(C)c1	–	–	–	–	–	–
COC(=O)Cc1[nH]n(-c2nc3ccccc3s2)c(=O)c1C(C)=Nc1ccc(C)cc1	–	–	–	?	–	?
CC(=O)Nc1ccc(S(=O)(=O)Nc2nc3ccccc3nc2Nc2ccc(O)c(C(=O)O)c2)cc1	–	–	–	–	–	?
CCCCNC(=S)NC(=O)c1ccc([N+](=O)[O-])cc1	–	–	–	?	?	?
CC(=O)c1c(C)[nH]c(C(=O)Nc2nc(-c3ccc(Cl)cc3)cs2)c1C	–	23.1µM	–	?	20.6µM	–
Cc1ccccc1CSc1cn(CC(=O)N2CCCCCC2)c2ccccc12	·	·	·	23µM	?	·
CCN(c1ccccc1)S(=O)(=O)c1cc(C(=O)Nc2ccc(F)c(F)c2)ccc1F	-89	13µM	?	?	23µM	?
CCOc1ccc(NC(=O)COC(=O)c2ccccc2OCc2ccccc2Br)cc1	·	·	·	–	–	·
COc1ccccc1CNC(=O)CSC1=Nc2ccccc2N=C(c2ccc(F)cc2)C1	·	·	·	?	26µM	·
COc1cc(-c2nnc(SCC3(c4ccc(Br)cc4)OCCO3)o2)cc(OC)c1OC	?	?	?	?	16.4µM	–
SMILES	IL1B secr inh	MCF10A rerep	SW480 rerep	DT40 TDP1 no CPT	TDP1 cell CPT	BCR signal inh
CSc1ccc(-c2nc3cc(C)ccn3c2Nc2ccc(C)cc2)cc1	·	·	·	?	–	·
COc1cccc(C2C(C(=O)Nc3ccc(Cl)cc3)=C(C)Nc3nc4ccccc4n32)c1 (stereo not given)	·	·	·	–	21µM	·
CCc1cccc2c(C(=O)CN3C(=O)N(C)C4(CCCCC4)C3=O)c[nH]c12	–	5.2µM	–	8.2µM	3.3µM	?
Cc1ccc(C)c(N2N=C(C(=O)N(CC(C)C)c3c(N)n(Cc4ccccc4)c(=O)[nH]c3=O)CCC2=O)c1	–	–	–	–	–	–
Cc1ccc(OCc2nc(-c3ccccn3)n[nH]2)cc1	–	–	–	4.61µM	3.26µM	?
Fc1ccc(Cn2c(-c3cscn3)nc3ccccc32)c(Cl)c1	–	–	–	?	?	–
O=C(CCN1CCN(c2ccccc2)CC1)c1ccc(Cl)cc1	–	–	?	6.5µM	5.2µM	?
COc1ccc(-n2c(SCc3ccccc3F)nc3c([nH]c4ccccc43)c2=O)cc1OC	·	·	·	16.4µM	25.9µM	·
Nc1c(C(=O)c2ccc(Cl)cc2)sc2nsc(SCCN3CCOCC3)c12	–	?	?	9.2µM	4.61µM	–
COc1ccc(-c2cc(=O)c3c(OC)c(OC)c(OC)c(OC)c3o2)cc1	?	–	–	16µM	23µM	·
C/C(=N\NC(=S)NCc1ccccc1)c1cccs1	–	?	?	?	–	?

Screening results from PubChem.
